The values below come from publication PMC12820563, “FoxP3 forms a head-to-head dimer in vivo and stabilizes its multimerization on adjacent microsatellites”.

In all, about 16,000 sequences were measured (“rpm ratio (pull-down/input)”: median about 0.5, highest 2% from about 5.5 on). The list comes from a sample in which the highest values are over-represented; it also holds similar and randomly drawn sequences.

The experiment addresses T1, MBP-FoxP3dN (Mus musculus, UniProt Q99JB6 188-423).
T1 sequence: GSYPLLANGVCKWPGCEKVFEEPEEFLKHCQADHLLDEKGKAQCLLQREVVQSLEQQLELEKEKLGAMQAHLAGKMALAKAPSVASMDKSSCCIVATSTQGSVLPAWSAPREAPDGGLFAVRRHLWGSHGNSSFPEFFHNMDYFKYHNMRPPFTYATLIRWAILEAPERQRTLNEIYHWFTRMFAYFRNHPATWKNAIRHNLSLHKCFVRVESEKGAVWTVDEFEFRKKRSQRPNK
Kind of experiment: PD-seq (MBP pull-down with sequencing); 20 mM Tris-HCl pH 7.5, 100 mM NaCl, 1.5 mM MgCl2, 0.4 uM protein, 0.1 uM dsDNA library, 30 min, room temperature, amylose pull-down; high values mean tight binding. Conditions: protein: recombinant; tags: His6-MBP; chain copies: 2; dsDNA, one strand shown. The method, boiled down:
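Binding is reads-per-million enrichment of pull-down over input, with replicates pooled. It comes from 30 min room-temperature incubation in Tris pH 7.5 buffer with NaCl and MgCl2 of 0.4 µM His6-MBP-tagged, N-terminally truncated mouse FoxP3 or FoxP1 fragment from E. coli with 0.1 µM Klenow-filled degenerate double-stranded DNA library, followed by amylose resin capture, three washes and Illumina sequencing of the released DNA.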
For the sequence “GATGATTGTTCTCCCAGCTGATGAATTCGTCAGGTCGAGTAAACAAATTTTCCTAATCTTTCTGTTCAAGCGCCATCTAC”, the binding signal was 0.551 RPM ratio (pull-down/input).

With “GATGATTGTTCTCCCAGCTGATGAATTCCTGCATTCGAGTAAACAAATTTTCCTAATCTTTCTGTTCAAGCGCCATCTAC”, the binding signal was 5.61 RPM ratio (pull-down/input).

Consider “GATGATTGTTCTCCCAGCTGATGAATTATTTGTTTCGAGTAAACAAATTTTCCTAATCTTTCTGTTCAAGCGCCATCTAC”, for which the binding signal is 4.2 RPM ratio (pull-down/input).

Consider “GATGATTGTTCTCCCAGCTGATGAATTGTGGGGGTCGAGTAAACAAATTTTCCTAATCTTTCTGTTCAAGCGCCATCTAC”, for which the binding signal was 0.783 RPM ratio (pull-down/input).

As to “GATGATTGTTCTCCCAGCTGATGAATTCGCCATGTCGAGTAAACAAATTTTCCTAATCTTTCTGTTCAAGCGCCATCTAC”, the binding signal is 0.854 RPM ratio (pull-down/input).

In the case of “GATGATTGTTCTCCCAGCTGATGAATTAGTTACATCGAGTAAACAAATTTTCCTAATCTTTCTGTTCAAGCGCCATCTAC”, the binding signal is 0.891 RPM ratio (pull-down/input).

As for “GATGATTGTTCTCCCAGCTGATGAATTTGTTTCGTCGAGTAAACAAATTTTCCTAATCTTTCTGTTCAAGCGCCATCTAC”, the binding signal is 5.96 RPM ratio (pull-down/input).

Take “GATGATTGTTCTCCCAGCTGATGAATTGCCCAAATCGAGTAAACAAATTTTCCTAATCTTTCTGTTCAAGCGCCATCTAC”: the binding signal is 0.385 RPM ratio (pull-down/input).

With “GATGATTGTTCTCCCAGCTGATGAATTACCATAATCGAGTAAACAAATTTTCCTAATCTTTCTGTTCAAGCGCCATCTAC”, the binding signal was 0.448 RPM ratio (pull-down/input).

Turning to “GATGATTGTTCTCCCAGCTGATGAATTTGCGTATTCGAGTAAACAAATTTTCCTAATCTTTCTGTTCAAGCGCCATCTAC”, the binding signal is 4.16 RPM ratio (pull-down/input).

Turning to “GATGATTGTTCTCCCAGCTGATGAATTTTATTGATCGAGTAAACAAATTTTCCTAATCTTTCTGTTCAAGCGCCATCTAC”, the binding signal is 5.5 RPM ratio (pull-down/input).

For the sequence “GATGATTGTTCTCCCAGCTGATGAATTCTGCATTTCGAGTAAACAAATTTTCCTAATCTTTCTGTTCAAGCGCCATCTAC”, the binding signal was 6.51 RPM ratio (pull-down/input).

For the sequence “GATGATTGTTCTCCCAGCTGATGAATTCAAGCATTCGAGTAAACAAATTTTCCTAATCTTTCTGTTCAAGCGCCATCTAC”, the binding signal is 4.27 RPM ratio (pull-down/input).

As for “GATGATTGTTCTCCCAGCTGATGAATTTTTACGATCGAGTAAACAAATTTTCCTAATCTTTCTGTTCAAGCGCCATCTAC”, the binding signal was 0.226 RPM ratio (pull-down/input).

As to “GATGATTGTTCTCCCAGCTGATGAATTATGTTTATCGAGTAAACAAATTTTCCTAATCTTTCTGTTCAAGCGCCATCTAC”, the binding signal is 8.36 RPM ratio (pull-down/input).

As to “GATGATTGTTCTCCCAGCTGATGAATTCTAATCATCGAGTAAACAAATTTTCCTAATCTTTCTGTTCAAGCGCCATCTAC”, the binding signal was 0.567 RPM ratio (pull-down/input).

On to “GATGATTGTTCTCCCAGCTGATGAATTCCGCAAATCGAGTAAACAAATTTTCCTAATCTTTCTGTTCAAGCGCCATCTAC”, for which the binding signal was 0.692 RPM ratio (pull-down/input).

In the case of “GATGATTGTTCTCCCAGCTGATGAATTTTCTTTGTCGAGTAAACAAATTTTCCTAATCTTTCTGTTCAAGCGCCATCTAC”, the binding signal was 1.15 RPM ratio (pull-down/input).

Consider “GATGATTGTTCTCCCAGCTGATGAATTGTAGTAATCGAGTAAACAAATTTTCCTAATCTTTCTGTTCAAGCGCCATCTAC”, for which the binding signal is 1.03 RPM ratio (pull-down/input).

With “GATGATTGTTCTCCCAGCTGATGAATTCTATAGGTCGAGTAAACAAATTTTCCTAATCTTTCTGTTCAAGCGCCATCTAC”, the binding signal is 0.372 RPM ratio (pull-down/input).

For the sequence “GATGATTGTTCTCCCAGCTGATGAATTTAACGAGTCGAGTAAACAAATTTTCCTAATCTTTCTGTTCAAGCGCCATCTAC”, the binding signal was 0.208 RPM ratio (pull-down/input).

As for “GATGATTGTTCTCCCAGCTGATGAATTTTTTGCTTCGAGTAAACAAATTTTCCTAATCTTTCTGTTCAAGCGCCATCTAC”, the binding signal was 0.306 RPM ratio (pull-down/input).

On to “GATGATTGTTCTCCCAGCTGATGAATTTGTCTACTCGAGTAAACAAATTTTCCTAATCTTTCTGTTCAAGCGCCATCTAC”, for which the binding signal is 5.77 RPM ratio (pull-down/input).

For “GATGATTGTTCTCCCAGCTGATGAATTTAGTATATCGAGTAAACAAATTTTCCTAATCTTTCTGTTCAAGCGCCATCTAC”, the binding signal is 2.93 RPM ratio (pull-down/input).

As for “GATGATTGTTCTCCCAGCTGATGAATTGCATCGGTCGAGTAAACAAATTTTCCTAATCTTTCTGTTCAAGCGCCATCTAC”, the binding signal was 1.43 RPM ratio (pull-down/input).

Regarding “GATGATTGTTCTCCCAGCTGATGAATTGCAGACCTCGAGTAAACAAATTTTCCTAATCTTTCTGTTCAAGCGCCATCTAC”, the binding signal was 0.496 RPM ratio (pull-down/input).

As for “GATGATTGTTCTCCCAGCTGATGAATTGTGCGTCTCGAGTAAACAAATTTTCCTAATCTTTCTGTTCAAGCGCCATCTAC”, the binding signal is 6.12 RPM ratio (pull-down/input).

Consider “GATGATTGTTCTCCCAGCTGATGAATTTTATACATCGAGTAAACAAATTTTCCTAATCTTTCTGTTCAAGCGCCATCTAC”, for which the binding signal was 0.598 RPM ratio (pull-down/input).

Consider “GATGATTGTTCTCCCAGCTGATGAATTTTTATTTTCGAGTAAACAAATTTTCCTAATCTTTCTGTTCAAGCGCCATCTAC”, for which the binding signal is 0.838 RPM ratio (pull-down/input).

Take “GATGATTGTTCTCCCAGCTGATGAATTAACGGATTCGAGTAAACAAATTTTCCTAATCTTTCTGTTCAAGCGCCATCTAC”: the binding signal is 0.29 RPM ratio (pull-down/input).

Regarding “GATGATTGTTCTCCCAGCTGATGAATTCTTTAGTTCGAGTAAACAAATTTTCCTAATCTTTCTGTTCAAGCGCCATCTAC”, the binding signal is 0.297 RPM ratio (pull-down/input).

As for “GATGATTGTTCTCCCAGCTGATGAATTCCCATTTTCGAGTAAACAAATTTTCCTAATCTTTCTGTTCAAGCGCCATCTAC”, the binding signal was 0.336 RPM ratio (pull-down/input).
